Results published in PubChem BioAssay AID504651 (National Center for Advancing Translational Sciences (NCATS), 2011).
Screen size: about 360,000 compounds; about 130 (0.036%) were called active. Rule as the data show it: active = potentiation above about 30%; inactive = the rest. For the sample, actives were picked, then their nearest neighbours and some compounds at random.

The compounds below were run against D(1A) dopamine receptor (Homo sapiens) (UniProt P21728) (assay: Potentiators of Human D1 Dopamine Receptor: qHTS). Settings: HEK293 TREx D1 cells, calcium flux, dopamine EC20 potentiation; at 10 µM; active compounds read high.
Also: 0% is about no effect.

D(1A) dopamine receptor (Homo sapiens), sequence (P21728 whole entry, looked up): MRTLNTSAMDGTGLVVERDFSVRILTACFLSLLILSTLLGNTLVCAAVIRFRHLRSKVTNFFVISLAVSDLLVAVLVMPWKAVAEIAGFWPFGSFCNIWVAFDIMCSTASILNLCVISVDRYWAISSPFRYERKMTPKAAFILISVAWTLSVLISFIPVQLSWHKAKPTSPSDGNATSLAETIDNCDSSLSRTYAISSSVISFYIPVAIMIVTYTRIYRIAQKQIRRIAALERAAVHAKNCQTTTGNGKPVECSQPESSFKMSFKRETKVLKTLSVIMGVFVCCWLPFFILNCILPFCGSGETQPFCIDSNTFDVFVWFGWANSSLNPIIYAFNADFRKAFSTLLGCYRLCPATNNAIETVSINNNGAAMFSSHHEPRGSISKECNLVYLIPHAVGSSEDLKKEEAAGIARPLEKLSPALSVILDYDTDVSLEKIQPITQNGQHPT

potentiation, inactive:
Cn1nnnc1Sc1ncnc2scc(-c3ccccc3[N+](=O)[O-])c12 9.9%
Cn1c(=O)n(Cc2c(F)cccc2Cl)c(=O)c2c1nc1n2CCN1c1ccc(F)cc1 -3.15%
Cc1ccc2ccc3c(c2n1)NS(=O)(=O)c1ccccc1-3 1.45%
CN1CCOc2cc(S(=O)(=O)N3CCN(S(=O)(=O)c4c(F)cccc4F)CC3)cnc21 -1.8%
O=C(Nc1ccc(C(=O)OCc2cc(=O)n3nc(C4CC4)sc3n2)cc1)c1ccc(F)cc1 -0.15%
Cc1cccc2nc(-c3ccc(Cl)s3)c(Nc3ccc4c(c3)OCCO4)n12 1.7%
CCN(CC)S(=O)(=O)c1ccc2c(c1)nc(CN(C)C(=O)Nc1ccc(Cl)cc1)n2C 0.4%
Cc1csc2nc(COC(=O)c3ccccc3NC(=O)c3ccccc3Cl)cc(=O)n12 1.1%
CCCCC(CC)CNC(=O)C1CCN(S(=O)(=O)c2cccc3nsnc23)CC1 (stereo unspecified) 3.8%
CCS(=O)(=O)c1nc(S(=O)(=O)c2ccc(C)cc2)c(NCc2ccc(Cl)cc2)s1 -2.95%
CCOC(=O)c1c(NC(=O)/C=C/c2ccc(OC)cc2)sc2c1CCC(C)C2 (stereo unspecified) 0.15%
N#CN1CCC(NS(=O)(=O)c2cccc(F)c2)C1 (stereo unspecified) -6.75%
CCOc1ccc(OCC)c(NC(=O)c2c(C)nn(-c3ccccc3)c2-n2cccc2)c1 -0.5%
CCN(CCCNC(=O)Cn1ncc2c3ccccc3n(C)c2c1=O)Cc1ccccc1 -1.8%
CCOc1ccc(C2CC(=O)c3c([nH]c(C(=O)OCc4ccccc4)c3C)C2)cc1 (stereo unspecified) -3.65%
O=C1Cc2cc(S(=O)(=O)Nc3ccc(OC(F)(F)F)cc3)cc3c2N1CCC3 1.65%
Cc1ccc(NC(=O)C2CCN(S(=O)(=O)c3cc(-c4noc(C)n4)ccc3C)CC2)c(C)c1 -4.05%
O=C(c1cnn(-c2ccc(F)cc2)c1-n1cccc1)N1CCN(c2ccc(F)cc2)CC1 -1.95%
CCc1ccc(N2C(=O)CN(S(=O)(=O)CC)CC2(C)C(=O)NC2CCCCC2)cc1 (stereo unspecified) -0.1%
CC(C)CNc1ncnc2c1nnn2C 2.3%
O=C(CSc1n[nH]c(-c2ccccc2)n1)N1CCCCC1 2.7%
Cc1ccc(Cn2ncc3c4sc(C)cc4n(C)c3c2=O)c(C)c1 0.9%
CCC1=Nc2cc(C(=O)NCCCOC(C)C)ccc2Sc2ccc(C)cc21 3.75%
Cc1cc2c(cc1S(=O)(=O)CCC(=O)Nc1ccc(OC(F)(F)F)cc1)OCC(=O)N2 -3.35%
Cc1c(C(=O)Nc2cccc(Cl)c2)oc2ccc(S(=O)(=O)N3CCOCC3)cc12 -2.25%
CCc1ccc(NS(=O)(=O)c2ccc3[nH]cc(C(=O)NCCc4cccc(C)c4)c(=O)c3c2)cc1 2.6%
Cc1ccc(-n2ncc(C(=O)N(C)Cc3ccccc3)c2-n2cccc2)cc1 -0.5%
Cc1ccc(CN2COc3cc(C)c4c(oc(=O)c5ccccc54)c3C2)cc1 -0.2%
CCCCn1c(=O)c2oc3ccccc3c2n(CC(=O)Nc2ccccc2OC)c1=O 1.65%
Cc1cccc(C(=O)N2c3nc(-c4ccco4)nn3C3(CCCCC3)[C@@H]3CCCC[C@@H]32)c1 -0.1%
Cc1cc(F)ccc1NC1(c2ccccc2)C(=O)c2ccccc2C1=O -5.75%
Cc1ccccc1C(=O)Nc1nnc(S(=O)(=O)N(C)c2ccc(Cl)cc2)s1 -0.45%
COc1cccc(C(=O)Nc2ccc(-c3cc(C(F)(F)F)nn3-c3ccccc3)cc2)c1 -4.85%
CCOC(=O)c1c(C)n(S(=O)(=O)c2ccc(C)cc2C)c2ccc(NS(=O)(=O)c3ccc(C)cc3C)cc12 -1.05%
COc1ccc(CCNc2nc(-c3ccc(Cl)cc3)cc(C(F)(F)F)n2)cc1OC 0.65%
Cc1cc2c(s1)c1cnn(Cc3cc(F)c(Cl)cc3Cl)c(=O)c1n2C -0.95%
Cc1ccc(S(=O)(=O)N2CCC(C(=O)Nc3cc(C)ccc3C)CC2)cc1 -2.85%
Cc1ccc(CNC(=O)CCc2c(C)nc3c(c(C)nn3-c3ccccc3)c2C)cc1 -2.25%
COc1ccc(N2CCN(S(=O)(=O)CCNC(=O)C(c3ccccc3)c3ccccc3)CC2)cc1 -0.4%
COC(=O)c1c(NC(=O)C(C)Oc2ccc(Cl)c(C)c2)sc(C)c1C (stereo unspecified) 0.65%
COc1cccc(-c2nnc(SCC(=O)N3CCC(C)CC3)o2)c1 -1.7%
Cc1ccccc1CNC(=O)CCc1cn(Cc2ccccc2C)c2ccccc12 -5.7%
Cc1ccc(C)c(Cn2c(C(=O)O)c(CNCc3cccs3)c3ccccc32)c1 19.9%
COc1ccc(Cc2nc3ccc(C(=O)NCc4ccccc4C)cc3o2)cc1 -2.05%
O=C(Cc1ccc(Cl)cc1)NCC(c1cccs1)S(=O)(=O)c1ccc(Cl)cc1 (stereo unspecified) -0.5%
CC(=O)c1ccc(NC(=O)CSc2nc(-c3ccccc3F)nc3c2c(=O)n(C)c(=O)n3C)cc1 -0.45%
CCSc1nnc(NC(=O)c2cc(=O)c3cc(C)c(C)cc3o2)s1 0.15%
COC(=O)c1ccccc1NC(=O)c1ccc(C#N)cc1 3.5%
O=C(Cn1c(=O)n(Cc2cccs2)c(=O)c2cccnc21)Nc1ccc(F)cc1 -2.6%
COc1ccc(-c2cccc(NS(=O)(=O)c3cc(C)c(OC)c(C)c3C)c2)nn1 -2.1%
Cc1ccc(SCC(=O)Nc2ccc3oc(-c4ccccc4C)nc3c2)cc1 -0.2%
